We go through 19 molecules from PubChem BioAssay.

Results filed as inconclusive are left out. Active and inactive are the calls of the source. The limit is not given here; nearly all actives have AC50 up to about 27 µM.

A short description of the assay: growth inhibition of DIPG glioma cells, dose response, cell-based, JHH-DIPG-1, MIPE4.0, CellTiter-Glo, qHTS (AID 1347062).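 As to AC50: cells exposed to compound for two days before readout.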 As to conditions: JHH-DIPG-1 viability, CellTiter-Glo ATP luminescence.
Regarding `CC12CC3CC(C)(C1)CC(N)(C3)C2`, the AC50 is 3320 nM (active). For `CC(=O)OCC(CCn1cnc2cnc(N)nc21)COC(C)=O`, the result was inactive. On to `S=c1nc[nH]c2nc[nH]c12`, for which the AC50 was 935 nM (active). On to `OC(Cn1cncn1)(Cn1cncn1)c1ccc(F)cc1F`, for which the outcome was inactive.

As for `COc1c(N2CCNC(C)C2)c(F)cc2c(=O)c(C(=O)O)cn(C3CC3)c12` (centres undefined), the molecule was called inactive. Turning to `CC1COc2c(N3CCN(C)CC3)c(F)cc3c(=O)c(C(=O)O)cn1c23` (centres undefined), the molecule was called inactive. Regarding `O=C(C1CCCCC1)N1CC(=O)N2CCc3ccccc3C2C1` (centres undefined), the result was inactive. For the molecule `CCc1cc(C(N)=S)ccn1`, the result was inactive. On to `CC1=C(/C=C/C(C)=C/C=C/C(C)=C/C(=O)O)C(C)(C)CCC1`, for which the molecule was called inactive. For `CCCCNc1cc(C(=O)O)cc(S(N)(=O)=O)c1Oc1ccccc1`, the outcome was inactive. In the case of `O=c1[nH]cnc2[nH]ncc12`, the call was inactive.

Regarding `O=C1c2c(O)ccc(O)c2C(=O)c2c(NCCNCCO)ccc(NCCNCCO)c21`, the AC50 was 2350 nM (active).

Take `O=C(O)c1cc(=O)c2c(OCC(O)COc3cccc4oc(C(=O)O)cc(=O)c34)cccc2o1`: the result was inactive.

For the molecule `CC(C)C(=O)Nc1ccc([N+](=O)[O-])c(C(F)(F)F)c1`, the half-maximal activity concentration (AC50) was 18700 nM (active). `CC(COc1ccccc1)N(CCCl)Cc1ccccc1` (centres undefined): the outcome was inactive. In the case of `CCCc1nc2c(C)cc(-c3nc4ccccc4n3C)cc2n1Cc1ccc(-c2ccccc2C(=O)O)cc1`, the outcome was inactive. Regarding `NS(=O)(=O)c1cc2c(cc1Cl)NCNS2(=O)=O`, the molecule was classed as inactive. Still for that read-out and setting: then `CS(=O)(=O)OCCCCOS(C)(=O)=O`, with “inactive”; and `COc1ccccc1OCCNCC(O)COc1cccc2[nH]c3ccccc3c12` (centres undefined), with “inactive”.
